Records with an inconclusive call do not appear. Activity calls are given as the source filed them. Calls come from the whole dose curve; as a rule, active = well fitted curve in the direction sought with a large enough effect; inconclusive = small, poorly fitted or top-dose-only effect, or another doubt; inactive = no such curve, though single readings can be large; an effect the other way counts as inactive or inconclusive.
Experiments:
[1] = qHTS of pediatric cancer cell lines to identify multiple opportunities for drug repurposing: Primary screen for NB-EBc1 cells (AID 1347095); note: potency is the fitted concentration of half-maximal effect
Method in brief: (§1)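 500-1,000 cells/well; 5 h pre-incubation 37 °C/5% CO2; compound pinned; 48 h; CellTiter-Glo, 15 min RT; luminescence. MIPE 11-pt from 0.78 nM, NPC 8-pt from 0.59 nM final. Bortezomib 2.3 µM final as positive control.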

[2] = qHTS of pediatric cancer cell lines to identify multiple opportunities for drug repurposing: Primary screen for U-2 OS cells (AID 1347096); note: nearly all actives have a fitted effect of over 50% in size; note: potency is the fitted concentration of half-maximal effect
Method in brief: (§2)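 Viability after 48 h compound treatment at 37C, 500-1,000 cells/well, read as ATP luminescence with CellTiter-Glo. Primary screens used 11-point (MIPE, 0.78 nM-46 µM) or 8-point (NPC, 0.59 nM-46 µM) final concentrations; follow-up screens used 11-point dilutions.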

[3] = qHTS of pediatric cancer cell lines to identify multiple opportunities for drug repurposing: Primary screen for LAN-5 cells (AID 1347100)
Method in brief: as §2

[4] = qHTS of pediatric cancer cell lines to identify multiple opportunities for drug repurposing: Primary screen for BT-12 cells (AID 1347101); note: nearly all actives have a fitted effect of over 25% in size; note: potency is the fitted concentration of half-maximal effect
Method in brief: (§3)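 Cells (500-1,000/well) rested 5 h, then received compounds for 48 h; metabolically active cells were measured by CellTiter-Glo luminescence. Final concentrations spanned up to 46 µM (MIPE, 11-point) or 0.59 nM-46 µM (NPC, 8-point) in primary screens, 11-point in follow-ups.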

[5] = qHTS of pediatric cancer cell lines to identify multiple opportunities for drug repurposing: Primary screen for Rh18 cells (AID 1347102); note: nearly all actives have a fitted effect of over 65% in size; note: potency is the fitted concentration of half-maximal effect
Method in brief: as §2

[6] = qHTS of pediatric cancer cell lines to identify multiple opportunities for drug repurposing: Primary screen for OHS-50 cells (AID 1347103); note: nearly all actives have a fitted effect of over 40% in size; note: potency is the fitted concentration of half-maximal effect
Method in brief: as §3

[7] = qHTS of pediatric cancer cell lines to identify multiple opportunities for drug repurposing: Primary screen for RD cells (AID 1347104); note: nearly all actives have a fitted effect of over 55% in size; note: potency is the fitted concentration of half-maximal effect
Method in brief: as §1

[8] = qHTS of pediatric cancer cell lines to identify multiple opportunities for drug repurposing: Primary screen for MG 63 (6-TG R) cells (AID 1347105); note: nearly all actives have a fitted effect of over 50% in size; note: potency is the fitted concentration of half-maximal effect
Method in brief: as §1

[9] = qHTS of pediatric cancer cell lines to identify multiple opportunities for drug repurposing: Primary screen for control Hh wild type fibroblast cells (AID 1347106); note: nearly all actives have a fitted effect of over 55% in size; note: potency is the fitted concentration of half-maximal effect
Method in brief: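 Cells (500-1,000/well) in growth media were settled 5 h at 37 degrees C, then given compounds for 48 h. Viability was read as CellTiter-Glo luminescence. Primary runs used MIPE at 11 points (0.78 nM-46 µM) and NPC at 8 points (0.59 nM-46 µM); follow-ups used 11 points.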

[10] = qHTS of pediatric cancer cell lines to identify multiple opportunities for drug repurposing: Primary screen for Rh30 cells (AID 1347107); note: series mostly up to about 46 µM; nearly all actives have a fitted effect of over 75% in size
Method in brief: as §2

[11] = qHTS of pediatric cancer cell lines to identify multiple opportunities for drug repurposing: Primary screen for Rh41 cells (AID 1347108);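 note: series mostly up to about 46 µM; luminescence drop marks cytotoxic hits; nearly all actives have a fitted effect of over 70% in size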
Method in brief: as §1

[12] = qHTS of pediatric cancer cell lines to identify multiple opportunities for drug repurposing: Primary screen for SK-N-SH cells (AID 1347098); note: nearly all actives have a fitted effect of over 65% in size; note: potency is the fitted concentration of half-maximal effect
Method in brief: as §3

[13] = qHTS of pediatric cancer cell lines to identify multiple opportunities for drug repurposing: Primary screen for NB1643 cells (AID 1347099); note: nearly all actives have a fitted effect of over 50% in size; note: potency is the fitted concentration of half-maximal effect
Method in brief: as §1

[14] = qHTS of pediatric cancer cell lines to identify multiple opportunities for drug repurposing: Primary screen for Saos-2 cells (AID 1347097); note: nearly all actives have a fitted effect of over 40% in size; note: potency is the fitted concentration of half-maximal effect
Method in brief: as §1

[15] = qHTS of pediatric cancer cell lines to identify multiple opportunities for drug repurposing: Confirmatory screen for NB1643 cells (AID 1347109); note: nearly all actives have a fitted effect of over 45% in size; note: potency is the fitted concentration of half-maximal effect
Method in brief: as §2

[16] = qHTS of pediatric cancer cell lines to identify multiple opportunities for drug repurposing: Confirmatory screen for A673 cells (AID 1347110); conditions: A673 Ewing sarcoma cell viability; note: potency is the fitted concentration of half-maximal effect; nearly all actives have a fitted effect of over 65% in size
Method in brief: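 qHTS titration format: primary MIPE 0.78 nM-46 µM (11 pts), NPC 0.59 nM-46 µM; confirmation 11 pts. 48 h, CTG luminescence.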

[17] = qHTS of pediatric cancer cell lines to identify multiple opportunities for drug repurposing: Confirmatory screen for SK-N-MC cells (AID 1347111); conditions: SK-N-MC cell viability;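 note: potency is the fitted concentration of half-maximal effect; cells exposed to compound for 48 h before the readout; nearly all actives have a fitted effect of over 70% in size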
Method in brief: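 SK-N-MC cells at 500-1,000 cells/well in growth media were pre-incubated 5 h, then exposed to compounds at 11-point dilutions for 48 h at 37 degrees C, 5% CO2. Viability was read as CellTiter-Glo luminescence.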

[18] = qHTS of pediatric cancer cell lines to identify multiple opportunities for drug repurposing: Confirmatory screen for BT-12 cells (AID 1347112); note: nearly all actives have a fitted effect of over 55% in size; note: potency is the fitted concentration of half-maximal effect
Method in brief: as §2

[19] = qHTS of pediatric cancer cell lines to identify multiple opportunities for drug repurposing: Confirmatory screen for LAN-5 cells (AID 1347113); note: nearly all actives have a fitted effect of over 65% in size; note: potency is the fitted concentration of half-maximal effect
Method in brief: as §2

[20] = qHTS of pediatric cancer cell lines to identify multiple opportunities for drug repurposing: Confirmatory screen for DAOY cells (AID 1347114); note: nearly all actives have a fitted effect of over 65% in size
Method in brief: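 Viability measured as metabolically active cells via CellTiter-Glo luminescence following 48 hours of compound exposure, 11-point dilutions in confirmatory testing. 500-1,000 cells/well plated 5 hours before dosing; controls were DMSO and 2.3 µM bortezomib.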

Measured: Potency

NCCO
inactive: [1] | [2] | [3] | [4] | [5] | [6] | [7] | [8] | [9] | [10] | [11]

Cc1cc(O)c2ccccc2c1O
active: [12] 34400 nM | [13] 18800 nM | [8] 26600 nM
inactive: [9]

[O-][n+]1ccccc1SSc1cccc[n+]1[O-]
active: [2] 231 nM | [14] 92 nM | [12] 67 nM | [13] 92 nM | [4] 120 nM | [5] 517 nM | [6] 338 nM | [7] 73.1 nM | [8] 184 nM | [9] 11600 nM | [15] 1150 nM | [16] 1620 nM | [17] 456 nM | [18] 3230 nM | [19] 288 nM

CN(C)c1ccc(N=NS(=O)(=O)O)cc1
inactive: [1] | [2] | [12] | [5] | [6] | [7] | [8] | [9] | [10] | [11]

O=c1cc(-c2ccccc2)oc2ccccc12
inactive: [1] | [3] | [5] | [7] | [8] | [9] | [11]

COc1ccc(-c2cc(=S)ss2)cc1
inactive: [2] | [14] | [12] | [13] | [3] | [5] | [7] | [8] | [9] | [10] | [11]

COC(=O)C1=C(C)NC(C)=C(C(=O)OCC(C)C)C1c1ccccc1[N+](=O)[O-] (centres undefined)
active: [6] 24600 nM
inactive: [14] | [8] | [9] | [10]

Nc1ccc([N+](=O)[O-])cc1O
inactive: [2] | [12] | [5] | [10] | [11] | [15] | [18] | [19] | [20]
active: [1] 15400 nM | [16] 2140 nM

Source: PubChem BioAssay (NCATS)
